Measurements as given in PubChem BioAssay AID504467 (National Center for Advancing Translational Sciences (NCATS), 2011).
Among all 330,000 compounds or so, about 7,700 (2.3%) were called active. Inconclusive results (about 26%) are left out. The sample holds actives, similar compounds and a random draw of the others, so the mix is not that of the screen. Values without a mark were called inactive. Calls follow the shape of the dose curve; as a rule, active = well fitted inhibition curve with a large enough effect; inconclusive = small, poorly fitted or top-dose-only effect, or effect the other way; inactive = flat fitted curve, though single readings scatter.
% is scaled to controls: 0 for no effect and ±100 for the full control effect; potency is read from the fitted curve at half-maximal effect.

Test: qHTS screen for small molecules that inhibit ELG1-dependent DNA repair in human embryonic kidney (HEK293T) cells expressing luciferase-tagged ELG1; also: nearly all actives have a fitted effect of over 55% in size
Conditions: HEK293T ELG1-luciferase reporter, luminescence, 16 h, DNA damage induced by 5-fluorouridine; series mostly up to 46.1 µM; activity change, negative = inhibition: at the top concentration
In short: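 Step one: seed 2,000 cells per well. Step two: pin-transfer compound or DMSO alongside 5-fluorouridine. Step three: incubate 16 hr, 37 °C, 5% CO2. Step four: add ONE-Glo, wait 30 min, read luminescence.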
With `Cc1cccn2c(=O)c(/C=C3\SC(=S)N(CC(C)C)C3=O)c(NCCCOC(C)C)nc12` the “activity change, negative = inhibition” value was -21.3%. In the case of `Cc1nc2ccccn2c(=O)c1NC(=O)c1cccs1`, the “activity change, negative = inhibition” value is reported as 7.29%. For `Cc1nc(/N=C(\N)NC(=O)NC2CCCCC2)nc2ccccc12`, the Potency was 9.2 µM (active). For `O=C(CCNC(=O)c1ccc(Br)cc1)NCC(c1ccco1)N1CCCCC1` (stereo not given), the “activity change, negative = inhibition” value was 9.27%. With `CCC1=Nc2cc(C(=O)NCCN3CCCC3)ccc2Sc2ccc(C)cc21` the “activity change, negative = inhibition” value was -1.4%. In the case of `CCOc1ccc(S(=O)(=O)Nc2cccc(C(=O)NCC3(N4CCCCC4)CCCCC3)c2)cc1`, the “activity change, negative = inhibition” value is reported as -6.27%. In the case of `CCc1nc(Nc2ccc3nccnc3c2)c2oc3ccccc3c2n1`, the Potency is reported as 2.59 µM (active). In the case of `CCN1CCN(Cc2nc3c(c(=O)n(C)c(=O)n3C)n2CC(=O)c2ccccc2)CC1`, the “activity change, negative = inhibition” value is reported as 14.6%. In the case of `COc1ccc2c(c1OC)C(=O)OC2c1c(O)nc(SC)n(-c2ccccc2)c1=O` (stereo not given), the “activity change, negative = inhibition” value is reported as -5.33%. With `CCn1ccnc1CN1CCCC(C(=O)c2ccc3c4c(cccc24)CC3)C1` (stereo not given) the “activity change, negative = inhibition” value was 8.93%. In the case of `Cc1cccc(N2CC(C(=O)Nc3ccccc3N3CCCC3)CC2=O)c1C` (stereo not given), the “activity change, negative = inhibition” value is reported as -3.99%. In the case of `O=C(c1cn(-c2ccccc2)nc1-c1cccnc1)N1CCN(S(=O)(=O)c2ccccc2F)CC1`, the Potency is reported as 14.6 µM (active). In the case of `COCCNc1cc(-c2ccccc2)nc2cc(-c3cccc(F)c3)nn12`, the Potency is reported as 18.3 µM (active). In the case of `COc1ccccc1NC(=O)C1=C(C)NC2=C(C(=O)CCC2)C1c1ccc(C)o1` (stereo not given), the “activity change, negative = inhibition” value is reported as -9.66%. With `COc1ccc(-c2cc(C(=O)NCc3ccco3)no2)cc1OC` the “activity change, negative = inhibition” value was 23.6%. In the case of `COc1cc(OC)nc(S(C)(=O)=O)n1`, the “activity change, negative = inhibition” value is reported as -6.22%. With `COc1ccccc1-c1nn(Cc2ccccc2)cc1C(=O)N1CCN(c2ncccn2)CC1` the “activity change, negative = inhibition” value was -22.5%. For `CCn1c(SCC(=O)Nc2ccc(C)cc2)nc2nc3c(cc2c1=O)CCCC3`, the Potency was 18.4 µM (active). In the case of `CCOC(=O)C1CCN(c2ncnc3c2oc2ccc(Br)cc23)CC1`, the “activity change, negative = inhibition” value is reported as 24%. With `CC(=O)N1c2ccc(S(=O)(=O)N3CCCC(C(=O)NCc4ccc(Cl)cc4)C3)cc2CC1C` (stereo not given) the “activity change, negative = inhibition” value was -15.6%. For `COc1ccc2ccccc2c1/C=N/NC(=O)c1cc(C)[nH]n1`, the “activity change, negative = inhibition” value was -0.422%. For `O=c1oc2ccc(C#CC3(O)CCCCC3)cc2cc1-n1cc(-c2ccsc2)nn1`, the “activity change, negative = inhibition” value was 19.7%. In the case of `Cn1c(SCC(=O)N2CCCc3ccccc32)nc2ccccc2c1=O`, the Potency is reported as 16.4 µM (active). For `CC(C(=O)c1ccc(-c2ccccc2)cc1)[n+]1cccc(Br)c1` (stereo not given), the “activity change, negative = inhibition” value was 1.43%. With `NS(=O)(=O)c1ccc(CCNC(=O)CNC(=O)Cc2ccccc2)cc1` the “activity change, negative = inhibition” value was 1.47%. In the case of `O=c1c2[nH]c3ccc(Cl)cc3c2ncn1Cc1ccccn1`, the “activity change, negative = inhibition” value is reported as 3.64%. With `CSc1ncc(C(=O)Nc2ccc(C)cc2C)c(C)n1` the “activity change, negative = inhibition” value was 6.34%. With `Cc1cc(C(=O)Nc2c(C)nn(Cc3ccccc3)c2C)on1` the “activity change, negative = inhibition” value was 3.72%. In the case of `CCN1CCN(C2CCCCC2NS(=O)(=O)c2ccc(Cl)cc2)CC1` (stereo not given), the “activity change, negative = inhibition” value is reported as 10.8%. For `CCOc1ccc(C(=O)Nc2ccc(S(=O)(=O)Nc3cc(C)on3)cc2)cc1`, the “activity change, negative = inhibition” value was 8.23%. In the case of `CC(=O)c1c(C)[nH]c(C(=O)N2CCN(S(=O)(=O)c3ccc(F)c(F)c3)CC2)c1C`, the “activity change, negative = inhibition” value is reported as 8.13%. For `COc1ccccc1N1CCN(C(=O)c2cc3c(-c4ccc(Cl)cc4)nn(C)c3s2)CC1`, the Potency was 11.6 µM (active). For `CCc1ccnc(NC(=O)Nc2ccc(OCc3ccccc3)cc2)c1`, the “activity change, negative = inhibition” value was 11.6%. For `CC(=O)Nc1ccc(S(=O)(=O)NCC(=O)OCC(=O)c2ccc[nH]2)cc1`, the “activity change, negative = inhibition” value was 9.79%. For `O=C1NCC(=O)N(Cc2ccccc2)/C1=C/c1ccccc1`, the “activity change, negative = inhibition” value was 7.15%. In the case of `COCCN(CC(=O)Nc1ccccc1C)S(=O)(=O)c1ccc(S(=O)(=O)N2CCCC2)cc1`, the “activity change, negative = inhibition” value is reported as -26.1%. For `CC(NC(=O)COC(=O)c1ccc2ccccc2n1)c1ccccc1` (stereo not given), the “activity change, negative = inhibition” value was 17.5%. In the case of `O=C(CN1CCc2ccccc2C1)Nc1cccc(S(=O)(=O)N2CCOCC2)c1`, the “activity change, negative = inhibition” value is reported as -1.35%. For `Cc1ccc(NC(=O)c2ccc(Cl)nc2)cc1S(=O)(=O)N1CCOCC1`, the Potency was 23.1 µM (active). With `CCCOP(=O)(c1ccc(N(C)C)cc1)C(O)c1cc(OC)c(OC)c(OC)c1` (stereo not given) the “activity change, negative = inhibition” value was -8.9%. With `COc1ccc2oc(C(=O)N(CC(C)C)C3CCS(=O)(=O)C3)c(C)c2c1` (stereo not given) the “activity change, negative = inhibition” value was 2.82%. In the case of `CCCc1nc2c([nH]1)C(c1cccnc1)C(C#N)=C(N)O2` (stereo not given), the “activity change, negative = inhibition” value is reported as 2.12%. For `O=C(COc1ccc(F)cc1Br)NCC1COc2ccccc2O1` (stereo not given), the “activity change, negative = inhibition” value was -0.0293%. With `Cc1nnnn1/C(=C\c1ccccc1)C(=O)OCC(=O)N1CC2(C)CC1CC(C)(C)C2` (stereo not given) the Potency was 20.6 µM (active). For `CCN1CCN(c2ccc(S(=O)(=O)N3CCCCC3)cc2NC(=O)c2cccc(NC(C)=O)c2)CC1`, the “activity change, negative = inhibition” value was -0.31%. With `CC(=O)c1cccc(NC(=O)C2CCN(C(=O)c3ccccc3Cl)CC2)c1` the “activity change, negative = inhibition” value was -26%. With `O=C(Nc1cccc2ccccc12)N1CCN(Cc2ccc3c(c2)OCO3)CC1` the “activity change, negative = inhibition” value was -2.1%. With `COc1ccccc1N1CCN(C(=O)c2cc(-c3ccc(Cl)c(Cl)c3)on2)CC1` the “activity change, negative = inhibition” value was 22.4%. In the case of `CCN(C(=O)COC(=O)Cc1c(F)cccc1Cl)c1c(N)n(Cc2ccccc2)c(=O)[nH]c1=O`, the “activity change, negative = inhibition” value is reported as 2.59%. With `Cc1ccccc1Cn1c(=O)[nH]c2ccccc21` the “activity change, negative = inhibition” value was -14.6%.
